{"source": "paper PMC4336329", "about": "(PLoS ONE, 2015)", "note": "Among all 310,000 compounds or so, about 2,200 (0.71%) showed an effect of 50% or more. Effects have a minus sign here. The full list was thinned out, with strong results kept by preference."}
{"target": "human ether-à-go-go-related gene (hERG) potassium channel (human, UniProt Q12809)", "sequence (Q12809 whole entry, looked up)": "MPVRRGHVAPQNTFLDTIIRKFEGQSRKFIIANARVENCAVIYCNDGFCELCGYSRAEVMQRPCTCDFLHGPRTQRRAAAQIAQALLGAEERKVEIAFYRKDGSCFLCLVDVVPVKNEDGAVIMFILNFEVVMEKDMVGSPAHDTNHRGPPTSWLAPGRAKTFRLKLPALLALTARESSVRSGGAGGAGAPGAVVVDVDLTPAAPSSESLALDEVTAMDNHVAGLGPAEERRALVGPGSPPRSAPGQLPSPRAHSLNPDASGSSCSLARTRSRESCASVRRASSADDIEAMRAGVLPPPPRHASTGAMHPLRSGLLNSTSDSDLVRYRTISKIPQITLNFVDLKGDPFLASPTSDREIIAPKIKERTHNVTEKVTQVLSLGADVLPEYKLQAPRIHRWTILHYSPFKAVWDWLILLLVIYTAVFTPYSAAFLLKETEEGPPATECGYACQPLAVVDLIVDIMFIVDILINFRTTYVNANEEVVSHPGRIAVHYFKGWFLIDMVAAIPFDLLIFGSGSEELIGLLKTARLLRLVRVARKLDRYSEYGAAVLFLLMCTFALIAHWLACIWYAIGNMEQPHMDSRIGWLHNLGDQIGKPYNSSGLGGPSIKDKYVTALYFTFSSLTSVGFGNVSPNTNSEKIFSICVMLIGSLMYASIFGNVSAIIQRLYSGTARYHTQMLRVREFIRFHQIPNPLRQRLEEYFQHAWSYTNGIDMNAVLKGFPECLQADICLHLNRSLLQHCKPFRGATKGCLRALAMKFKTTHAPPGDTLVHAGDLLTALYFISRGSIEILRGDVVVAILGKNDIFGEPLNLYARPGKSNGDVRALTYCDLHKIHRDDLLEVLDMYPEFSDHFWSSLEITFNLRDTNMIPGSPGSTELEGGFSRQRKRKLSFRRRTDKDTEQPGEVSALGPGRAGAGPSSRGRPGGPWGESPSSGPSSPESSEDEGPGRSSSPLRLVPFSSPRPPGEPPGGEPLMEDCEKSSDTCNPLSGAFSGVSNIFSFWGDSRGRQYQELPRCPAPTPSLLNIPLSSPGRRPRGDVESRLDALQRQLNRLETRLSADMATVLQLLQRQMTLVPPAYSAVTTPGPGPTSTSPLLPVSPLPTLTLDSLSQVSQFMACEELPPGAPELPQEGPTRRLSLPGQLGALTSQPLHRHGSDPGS", "test": "primary screen, population patch clamp on CHO cells stably expressing hERG; higher = less effect of the substance", "procedure": "Briefly, Chinese hamster ovary (CHO) cells stably expressing the hERG channel were dislodged from tissue culture flasks and dispensed into PPC plates. […] During the recording, background leak currents were estimated by a 100 ms step to -80 mV from an initial holding potential of -70 mV and subtracted from the subsequent current measurement. The campaign was conducted in two phases using slight differences in recording protocol. In the first phase, the initial voltage pulse used a 100 ms step to -30 mV from a holding potential of -70 mV, a 2 s conditioning step to +25 mV, and a 2 s test step to -30 mV. During the second phase of the screen, the potential during the conditioning step was raised to +45 mV. In both phases of the campaign, a secondary voltage pulse was applied using the same parameters as the second phase initial pulse. The initial and secondary pulses were applied in the absence of compound, and upon application of 1 μM and 10 μM test concentrations. Small molecule effects on hERG current density were quantified by […].", "units": {"hERG current change (%, negative = inhibition) at 1uM": "%"}}
{"smiles": "Cc1ccc(N(C(=O)c2ccccn2)C2(C(=O)NC3CCCC3)CCCCC2)cc1", "hERG current change (%, negative = inhibition) at 1uM": 16.9}
{"smiles": "O=C(CSc1nnc(NC(=O)c2ccc(F)cc2F)s1)NC1CC1", "hERG current change (%, negative = inhibition) at 1uM": 14.9}
{"smiles": "CCc1nc2c(nnn2Cc2ccc(F)cc2)c(=O)[nH]1", "hERG current change (%, negative = inhibition) at 1uM": 1.79}
{"smiles": "CCOC(=O)C1CCCN(C/C=C/c2ccccc2[N+](=O)[O-])C1", "note": "(stereo not drawn)", "hERG current change (%, negative = inhibition) at 1uM": -42.6}
{"smiles": "Cc1cc2oc3c(c(=O)c2cc1C)C(c1ccc(C(C)C)cc1)N(CCCN1CCOCC1)C3=O", "note": "(stereo not drawn)", "hERG current change (%, negative = inhibition) at 1uM": 13}
{"smiles": "O=C(NCCCn1ccnc1)/C(=C\\c1ccc(Br)cc1)NC(=O)c1ccccc1F", "hERG current change (%, negative = inhibition) at 1uM": -81.5}
{"smiles": "COc1ccccc1N1CCN(C(=O)c2cc(=O)c3ccc(C)cc3o2)CC1", "hERG current change (%, negative = inhibition) at 1uM": 1.21}
{"smiles": "CCOC(=O)C1(CCOc2ccccc2)CCN(Cc2ccccc2OC)CC1", "hERG current change (%, negative = inhibition) at 1uM": -37.2}
{"smiles": "O=[N+]([O-])c1cccc(/C=N/NC2=NCCCCC2)c1", "hERG current change (%, negative = inhibition) at 1uM": -70.9}
{"smiles": "Br.CCCCCCCCn1c2c(c(=N)c3c1CCC3)CCCC2", "hERG current change (%, negative = inhibition) at 1uM": -84.6}
{"smiles": "COc1cccc(NC(C)=[N+](C)CCNS(=O)(=O)c2ccc(Cl)cc2)c1.[I-]", "hERG current change (%, negative = inhibition) at 1uM": -36.6}
{"smiles": "O=C(c1ccc(OC2CCN(CCCc3ccccc3)CC2)cc1)N1CCCC1", "hERG current change (%, negative = inhibition) at 1uM": -55.2}
{"smiles": "C1CNCCN1.COc1cc(C(O)CO)ccc1O", "note": "(stereo not drawn)", "hERG current change (%, negative = inhibition) at 1uM": 10}
{"smiles": "c1ccc(-c2nc(NC3CCCC3)c3ccccc3n2)cc1", "hERG current change (%, negative = inhibition) at 1uM": 18.4}
{"smiles": "NC(=O)CSc1nnc(-c2ccccn2)n1N", "hERG current change (%, negative = inhibition) at 1uM": 12.4}
{"smiles": "Cc1cc(=O)oc2cc(OC(C)C(=O)NC3CCN(Cc4ccccc4)CC3)ccc12", "note": "(stereo not drawn)", "hERG current change (%, negative = inhibition) at 1uM": -52.6}
{"smiles": "O=C(O)/C=C\\C(=O)O.c1ccc(Sc2ccccc2CN2CCCC2)cc1", "hERG current change (%, negative = inhibition) at 1uM": -11.3}
{"smiles": "COc1cccc(-n2c(SCC(=O)NC(C)(C)C)nnc2-c2ccoc2C)c1", "hERG current change (%, negative = inhibition) at 1uM": -3.46}
{"smiles": "O=C(CNC(=O)/C(=C\\c1ccc(Br)cc1)NC(=O)c1ccccc1)OCc1ccccc1", "hERG current change (%, negative = inhibition) at 1uM": -48}
{"smiles": "COc1cc(/C=N/Nc2nn3cnnc3c3ccccc23)ccc1O", "hERG current change (%, negative = inhibition) at 1uM": 20.3}
{"smiles": "CCC(C)(C(=O)NC1CCCCC1)N(CC1CCCO1)C(=O)CNC(=O)c1ccccc1", "note": "(stereo not drawn)", "hERG current change (%, negative = inhibition) at 1uM": 9.5}
{"smiles": "CCN1CCC(=NNC(=O)CC23CC4CC(CC(C4)C2)C3)CC1", "hERG current change (%, negative = inhibition) at 1uM": 11.5}
{"smiles": "CC(=O)Nc1ncc(Cc2cccc(Cl)c2)s1", "hERG current change (%, negative = inhibition) at 1uM": 9.23}
{"smiles": "CN(Cc1cccc2cnccc12)C(=O)c1cc(COc2ccc(F)cc2Cl)on1", "hERG current change (%, negative = inhibition) at 1uM": 19.5}
{"smiles": "O=C(C1CCN(C2CCN(Cc3ccc4cc(F)ccc4n3)CC2)CC1)N1CCCC1", "hERG current change (%, negative = inhibition) at 1uM": -78.3}
{"smiles": "CC1CN(C(=O)CCC(=O)NCCCN2CCN(Cc3ccccc3)CC2)c2cc(Cl)ccc2O1", "note": "(stereo not drawn)", "hERG current change (%, negative = inhibition) at 1uM": -68.1}
{"smiles": "CC(=O)N/N=C/c1cc(C)n(-c2ccc(Br)cc2)c1C", "hERG current change (%, negative = inhibition) at 1uM": 1.14}
{"smiles": "N#Cc1ccc(OCC(O)CN2CCN(c3ncc(C(F)(F)F)cc3Cl)CC2)cc1", "note": "(stereo not drawn)", "hERG current change (%, negative = inhibition) at 1uM": -81.4}
{"smiles": "Cc1ccc(N2C(=O)C(CN3CCCC3)C2c2ccccc2)cc1", "note": "(stereo not drawn)", "hERG current change (%, negative = inhibition) at 1uM": -70.6}
{"smiles": "CCCc1ccc2c(N)c(C#N)sc2n1", "hERG current change (%, negative = inhibition) at 1uM": 1.34}
{"smiles": "Clc1ccc(-c2nnc(NCc3ccccc3)c3ccccc23)cc1", "hERG current change (%, negative = inhibition) at 1uM": 4.55}
{"smiles": "COc1ccc(CCN(C)C2CCCN(S(=O)(=O)c3ccccc3)C2)cc1OC", "note": "(stereo not drawn)", "hERG current change (%, negative = inhibition) at 1uM": -64.9}
{"smiles": "CC(C)Cc1ccc(CN2CCCC(NC(=O)c3ccoc3)C2)cc1", "note": "(stereo not drawn)", "hERG current change (%, negative = inhibition) at 1uM": -7.26}
{"smiles": "Cc1cc(C(=O)N2CCN(c3ccc([N+](=O)[O-])cc3)CC2)c(C)o1", "hERG current change (%, negative = inhibition) at 1uM": -35.1}
{"smiles": "CCOc1cc(CO)cc(Br)c1OCC(=O)Nc1ccccc1C", "hERG current change (%, negative = inhibition) at 1uM": 6.36}
{"smiles": "CCOC(=O)C1CCCN(CCC(=O)Nc2cc(C)ccc2C)C1.Cl", "note": "(stereo not drawn)", "hERG current change (%, negative = inhibition) at 1uM": -8.02}
{"smiles": "CCOC(=O)c1cnc(SC2CC(=O)N(c3cccc(OC)c3)C2=O)nc1N", "note": "(stereo not drawn)", "hERG current change (%, negative = inhibition) at 1uM": 11.3}
{"smiles": "CC1(C(=O)O)COC(c2ccc([N+](=O)[O-])cc2)OC1", "note": "(stereo not drawn)", "hERG current change (%, negative = inhibition) at 1uM": 2.26}
{"smiles": "COc1cccc(-c2nc(CS(=O)(=O)CC(=O)NCCCN3CCOCC3)c(C)o2)c1", "hERG current change (%, negative = inhibition) at 1uM": 10.9}
{"smiles": "O=C(Cn1nc(C(=O)O)c2ccccc2c1=O)Nc1ccc2c(c1)C(=O)c1ccccc1C2=O", "hERG current change (%, negative = inhibition) at 1uM": 6.96}
{"smiles": "O=C(NC1CCCN(Cc2ccc(Cl)cc2)C1)c1cccc(F)c1", "note": "(stereo not drawn)", "hERG current change (%, negative = inhibition) at 1uM": -18.6}
{"smiles": "COC(=O)C1=COC(OC2OC(CO)C(O)C(O)C2O)C2C1C=CC2(O)CO", "note": "(stereo not drawn)", "hERG current change (%, negative = inhibition) at 1uM": 5.93}
{"smiles": "O=C(NCC(=O)N1CCN(c2cccc(Cl)c2)CC1)c1ccc(Br)o1", "hERG current change (%, negative = inhibition) at 1uM": -57.5}
{"smiles": "Cc1ccc(C(=O)Cn2c(=N)n(CCN3CCOCC3)c3ccccc32)cc1.[Br-]", "hERG current change (%, negative = inhibition) at 1uM": -20.3}
{"smiles": "C/C(N)=C(/C#N)C(=O)CSc1nc2cc(Cl)ccc2s1", "hERG current change (%, negative = inhibition) at 1uM": -7.65}
{"smiles": "O=C(COc1ccccc1[N+](=O)[O-])NCC1(N2CCCCC2)CCCCC1", "hERG current change (%, negative = inhibition) at 1uM": -4.91}
{"smiles": "Cc1ccc(S(=O)(=O)N2c3ccccc3-c3c(ssc3=S)C2(C)C)cc1", "hERG current change (%, negative = inhibition) at 1uM": -1.68}
{"smiles": "O=C(NCc1ccc(Cl)cc1)c1noc2c1CCCCC2", "hERG current change (%, negative = inhibition) at 1uM": -6.49}
{"smiles": "CCOC(=O)/C(C#N)=C/C=C1\\C=Cc2ccccc2N1CC", "hERG current change (%, negative = inhibition) at 1uM": 14.8}
{"smiles": "COc1cc(CCC(=O)N2CCN(c3ccccc3)CC2)cc(OC)c1OC", "hERG current change (%, negative = inhibition) at 1uM": -0.0932}
{"smiles": "CCCC(=O)Nc1ccc2c(c1)nc(CCN1CCN(c3ccccn3)CC1)n2C", "hERG current change (%, negative = inhibition) at 1uM": 1.68}
{"smiles": "CCCCN(CC)CCCNC(=O)c1cn(-c2ccc(OC)cc2)c(=O)c2ccccc12", "hERG current change (%, negative = inhibition) at 1uM": -7.85}
{"smiles": "CN(C)CCCNC(=O)/C(=C\\c1ccc(-c2cccc([N+](=O)[O-])c2)o1)NC(=O)c1ccccc1", "hERG current change (%, negative = inhibition) at 1uM": -77.9}
{"smiles": "COc1ccc(/C=C/C(=O)NCCOc2ccc(C)cc2)cc1", "hERG current change (%, negative = inhibition) at 1uM": 10.5}
